# Test results from the supplement of paper PMC12669032.
# Several values for one entry are separate records, joined by “and”; a condition that tells them apart may be missing. Identical values can stand only once. Values without a mark were called inactive.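 The calls were made as follows: active = AUC reduced over 20% with Padj below 0.05 in at least 2 of 3 replicates; inactive = otherwise.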
# System: Coprococcus comes
# Test: growth AUC relative to DMSO control (median of replicates) (fraction); higher = more growth (less inhibition), active = hit call of the paper
# Settings: 20 µM; 24 h
# Method in brief: (§1)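 Area under the growth curve was normalised to the plate median of solvent-only wells, except on the industrial chemical plate, where row and column medians were used. Curves came from gut bacterial monocultures grown anaerobically at 37 °C in mGAM with 20 µM compound (1% DMSO), starting at OD600 0.05 and read at OD600 every hour for 24 h. The minimum OD of each curve was set to 0, and values are medians of three biological replicates grown on separate days.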
row,Structure (SMILES),growth AUC
1,Nc1cc(Cl)cc(C(=O)O)c1Cl,0.992
2,CCOP(=S)(OCC)Oc1cnccn1,0.984
3,O=C(O)C(F)(F)C(F)(F)C(F)(F)C(F)(F)C(F)(F)C(F)(F)C(F)(F)C(F)(F)F,1.01
4,CCOP(=S)(OCC)SCSCC,0.985
5,CCOCn1c(-c2ccc(Cl)cc2)c(C#N)c(Br)c1C(F)(F)F,1.02
6,CCS(=O)(=O)c1cccnc1S(=O)(=O)NC(=O)Nc1nc(OC)cc(OC)n1,0.968
7,CCNc1nc(NC(C)C)nc(SC)n1,1.01
8,CN1COCN(Cc2cnc(Cl)s2)/C1=N/[N+](=O)[O-],0.965
9,COP(=S)(NC(C)C)Oc1ccccc1C(=O)OC(C)C (stereo not drawn),1.03
10,COC(=O)C(C)(Cl)Cl,0.987
11,CCCCOCN(C(=O)CCl)c1c(CC)cccc1CC,0.996
12,CC1(C)C(C=C(Cl)Cl)C1C(=O)OC(C#N)c1ccc(F)c(Oc2ccccc2)c1 (mixture of isomers),0.981
13,CCOC(=O)CC(SP(=O)(OC)OC)C(=O)OCC (stereo not drawn),1
14,CCNc1nc(Cl)nc(NC(C)C)n1,1.01
15,Cc1cccc(C)c1N,1.02
16,CN(C)C(=O)Nc1ccc(Cl)cc1,0.985
17,CCCCNC(=O)n1c(NC(=O)OC)nc2ccccc21,1.04
18,N#Cc1cc(I)c(O)c(I)c1,1.02
19,CCOP(=S)(OCC)Oc1cc(Cl)c(Br)cc1Cl,0.976
20,Cc1cnc(C2=NC(C)(C(C)C)C(=O)N2)c(C(=O)O)c1 (stereo not drawn),1

row,Structure (SMILES),growth AUC
1,CC1(C)CCC(Cc2ccc(Cl)cc2)C1(O)Cn1cncn1 (stereo not drawn),0.982
2,CCCN(CCC)c1c([N+](=O)[O-])cc(S(C)(=O)=O)cc1[N+](=O)[O-],1.03
3,Cc1occc1C(=O)Nc1ccccc1,0.977
4,CCCOCC(=Nc1ccc(Cl)cc1C(F)(F)F)n1ccnc1,0.505 (active)
5,Nc1cc(Cl)cc(Cl)c1,1.01
6,O=C(O)COc1cc(Cl)c(Cl)cc1Cl,0.994
7,Cc1cc(Cl)ccc1N=CN(C)C,1.01
8,CNC(=O)Oc1cc(C)cc(C(C)C)c1,1.01
9,CCOc1cc(Oc2ccc(C(F)(F)F)cc2Cl)ccc1[N+](=O)[O-],0.602 (active)
10,O=[N+]([O-])c1c(Cl)c(Cl)c(Cl)c(Cl)c1Cl,0.821
11,CC(Cc1ccc(C(C)(C)C)cc1)CN1CCCCC1 (stereo not drawn),0.931
12,CNC(=O)c1cc(C#N)cc(C)c1NC(=O)c1cc(Br)nn1-c1ncccc1Cl,0.996
13,O=P(Oc1ccccc1)(Oc1ccccc1)Oc1ccccc1,0.937
14,CC(=NC#N)N(C)Cc1ccc(Cl)nc1,1.06 and 0.993
15,CO/N=C(/C1=NOCCO1)c1ccccc1Oc1ncnc(Oc2ccccc2Cl)c1F,0.962
16,Cc1ccn2nc(S(=O)(=O)Nc3c(F)cccc3F)nc2n1,0.981
17,N#Cc1c(Cl)c(Cl)c(Cl)c(C#N)c1Cl,0.974
18,C=CCC1=C(C)C(OC(=O)[C@@H]2[C@@H](C=C(C)C)C2(C)C)CC1=O (stereo partly drawn),1.03
19,O=C(O)CNCP(=O)(O)O,1

# System: Escherichia coli ED1a
# Test: as above
# Settings: 20 µM; 24 h
# Method in brief: as §1
row,Structure (SMILES),growth AUC
1,Nc1cc(Cl)cc(C(=O)O)c1Cl,1.01
2,CCOP(=S)(OCC)Oc1cnccn1,0.988
3,O=C(O)C(F)(F)C(F)(F)C(F)(F)C(F)(F)C(F)(F)C(F)(F)C(F)(F)C(F)(F)F,1.01
4,CCOP(=S)(OCC)SCSCC,0.987
5,CCOCn1c(-c2ccc(Cl)cc2)c(C#N)c(Br)c1C(F)(F)F,0.99
6,CCS(=O)(=O)c1cccnc1S(=O)(=O)NC(=O)Nc1nc(OC)cc(OC)n1,1
7,CCNc1nc(NC(C)C)nc(SC)n1,0.974
8,CN1COCN(Cc2cnc(Cl)s2)/C1=N/[N+](=O)[O-],0.987
9,COP(=S)(NC(C)C)Oc1ccccc1C(=O)OC(C)C (stereo not drawn),1.02
10,COC(=O)C(C)(Cl)Cl,0.977
11,CCCCOCN(C(=O)CCl)c1c(CC)cccc1CC,1.02
12,CC1(C)C(C=C(Cl)Cl)C1C(=O)OC(C#N)c1ccc(F)c(Oc2ccccc2)c1 (mixture of isomers),0.956
13,CCOC(=O)CC(SP(=O)(OC)OC)C(=O)OCC (stereo not drawn),0.97
14,CCNc1nc(Cl)nc(NC(C)C)n1,1.02
15,Cc1cccc(C)c1N,0.978
16,CN(C)C(=O)Nc1ccc(Cl)cc1,1.01
17,CCCCNC(=O)n1c(NC(=O)OC)nc2ccccc21,1.04
18,N#Cc1cc(I)c(O)c(I)c1,0.891
19,CCOP(=S)(OCC)Oc1cc(Cl)c(Br)cc1Cl,1.02
20,Cc1cnc(C2=NC(C)(C(C)C)C(=O)N2)c(C(=O)O)c1 (stereo not drawn),0.999

row,Structure (SMILES),growth AUC
1,CC1(C)CCC(Cc2ccc(Cl)cc2)C1(O)Cn1cncn1 (stereo not drawn),0.971
2,CCCN(CCC)c1c([N+](=O)[O-])cc(S(C)(=O)=O)cc1[N+](=O)[O-],0.978
3,Cc1occc1C(=O)Nc1ccccc1,0.966
4,CCCOCC(=Nc1ccc(Cl)cc1C(F)(F)F)n1ccnc1,0.994
5,Nc1cc(Cl)cc(Cl)c1,1.03
6,O=C(O)COc1cc(Cl)c(Cl)cc1Cl,0.965
7,Cc1cc(Cl)ccc1N=CN(C)C,0.998
8,CNC(=O)Oc1cc(C)cc(C(C)C)c1,0.959
9,CCOc1cc(Oc2ccc(C(F)(F)F)cc2Cl)ccc1[N+](=O)[O-],1.01
10,O=[N+]([O-])c1c(Cl)c(Cl)c(Cl)c(Cl)c1Cl,1
11,CC(Cc1ccc(C(C)(C)C)cc1)CN1CCCCC1 (stereo not drawn),0.998
12,CNC(=O)c1cc(C#N)cc(C)c1NC(=O)c1cc(Br)nn1-c1ncccc1Cl,1.01
13,O=P(Oc1ccccc1)(Oc1ccccc1)Oc1ccccc1,1
14,CC(=NC#N)N(C)Cc1ccc(Cl)nc1,0.994 and 1
15,CO/N=C(/C1=NOCCO1)c1ccccc1Oc1ncnc(Oc2ccccc2Cl)c1F,0.967
16,Cc1ccn2nc(S(=O)(=O)Nc3c(F)cccc3F)nc2n1,0.969
17,N#Cc1c(Cl)c(Cl)c(Cl)c(C#N)c1Cl,0.967
18,C=CCC1=C(C)C(OC(=O)[C@@H]2[C@@H](C=C(C)C)C2(C)C)CC1=O (stereo partly drawn),1.01
19,O=C(O)CNCP(=O)(O)O,1
